Rows were chosen to be rich in hits. Some 7.6% of all compounds tested hit in one or more screens of this group.
KB-3-1 cytotox: kills parental KB-3-1 adenocarcinoma cells; KB-3-1 viability, CellTiter-Glo ATP luminescence, 72 h; Potency, µM (highest dose often 46.1 µM), actives largely listed as cytotoxic; actives 1.4% (n = 400,000); AID 1347075; note: nearly all actives have a fitted effect of over 60% in size
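Cells are dispensed, compounds pinned in, plates held at 37 °C for 72 h, then CellTiter-Glo is added and luminescence read after 10 minutes. Cell line: parental KB-3-1 in phenol-red-free DMEM, 10% FBS.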
KCNH2 WT inh: inhibitors of human wildtype KCNH2 potassium channel; activity change, % at 1.84 µM; AID 720551; actives 0.37% (n = 340,000); U2OS, BacMam KCNH2, thallium flux FluxOr; active compounds read low; Q12809;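 active = maximum activity change below -70%; inconclusive = maximum activity change between -70% and -50%; inactive = maximum activity change above -50%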
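U2OS cells transduced with wild-type KCNH2 virus are loaded with FluxOr dye for 45 min, and thallium flux is measured in kinetic reads before and after stimulation buffer. Rate constants are normalized to DMSO controls.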
MCF10A rerep: DNA re-replication induction in MCF 10a cells | MCF 10A DNA re-replication, Hoechst nuclear intensity, 48 h | Potency, µM (titrated, usually from 46.1 µM), hits mostly activators | actives 2.9% (n = 350,000) | AID 624296; note: nearly all actives have a fitted effect of over 50% in size
KCNH2 3.1 block: KCNH2 3.1 (human) potassium channel inhibition; U2OS KCNH2 3.1, thallium flux FluxOr; active compounds read low; activity change, % (tested at about 1.8 µM); actives 0.95% (n = 340,000); AID 720553;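 active = maximum activity change below -70%; inconclusive = maximum activity change from -70% to -50%; inactive = maximum activity change above -50%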;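 note: thallium influx rate constant from kinetic fluorescence after stimulation buffer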
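U2OS cells transduced with KCNH2 3.1 mutant virus (1.77 x 10^8 /mL, 4 h), plated overnight at 37 C, loaded 45 min with FluxOr dye plus Red40 quencher. Thallium flux rate constant from kinetic reads after stimulation buffer, normalised to controls.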
SW480 rereplic: induces DNA re-replication in SW480 colon adenocarcinoma cells; SW480 DNA re-replication, Hoechst DNA content imaging, 48 h; Potency, µM (top dose mostly 46.1 µM), usual class: activators; actives 1.8% (n = 340,000); note: nearly all actives have a fitted effect of over 55% in size
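Compounds, transferred as 23 nL by pin tool, were incubated with cells for 48 hr; DNA content per nucleus was then quantified by Hoechst staining and fluorescence plate imaging.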
KB-V1 cytotox: kills drug-selected multidrug resistant KB-V1 cells | KB-V1 MDR cells viability, CellTiter-Glo, 72 h | actives 3.4% (n = 400,000) | Potency, µM (doses to about 46.1 µM), most hits filed as cytotoxic; note: nearly all actives have a fitted effect of over 60% in size
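KB-V1 MDR subline cells in DMEM (phenol-red free, 10% FBS) exposed to compounds in qHTS concentration series for 72 h at 37 degrees C. Viability read by CellTiter-Glo luminescence; concentration-effect curves fitted after normalization and correction.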
Hits are given with their value; i = inactive; ? = inconclusive; nt = not tested or not shown; [ ] = dose if it differs, or a comment. Unless noted, calls come from the whole dose curve; as a rule, active = well fitted curve in the direction sought with a large enough effect; inconclusive = small, poorly fitted or top-dose-only effect, or another doubt; inactive = no such curve, though single readings can be large; an effect the other way counts as inactive or inconclusive.

SMILES	KB-3-1 cytotox	KCNH2 WT inh	MCF10A rerep	KCNH2 3.1 block	SW480 rereplic	KB-V1 cytotox
Cc1nn(C)c(C)c1NC(=O)COc1ccccc1C#N	i	i	i	i	i	i
CCS(=O)(=O)N(CC(=O)Nc1cccc2ccccc12)c1ccc(OC)cc1	i	i	i	i	i	13µM
COc1cccc(-c2csc(N3CCN(C(=S)Nc4ccc(Cl)cc4)CC3)n2)c1	i	i	i	i	i	23.1µM
CC(C)=CCCC(C)CN1CCC(n2nccc2NC(=O)c2cccnc2)CC1 (stereo not given)	i	i	i	i	i	i
COc1ccc(OC)c(/C=N/NC(=O)c2[nH]nc3c2CCc2ccccc2-3)c1	i	i	23µM	i	?	i
COc1ccc(NC(=S)NC23CN4CN(CN(C4)C2)C3)cc1	i	i	i	i	0.52µM	i
Cc1ccc(-c2cc3onc(-c4ccccc4)c3c(=O)n2C)cc1	?	nt	i	nt	i	?
CCN=C1S/C(=C\c2ccc(-c3cccc(C(=O)O)c3)o2)C(=O)N1CC	i	i	?	i	5.8µM	i
Cc1nonc1OCC(C)(COc1nonc1C)NC(=O)c1ccccc1	i	i	i	i	i	18.4µM
Cc1ccc(C)c(-c2cc(C(=O)NCc3cccs3)c3ccccc3n2)c1	i	i	?	i	?	12µM
Cc1cc(C)cc(C(O)c2ncc(-c3cccc(C(F)(F)F)c3)[nH]2)c1 (stereo not given)	i	nt	nt	nt	nt	i
Cc1ccc(C)c(N2CCN(C3C(=O)Nc4ccccc4-n4nnnc43)CC2)c1 (stereo not given)	15µM	nt	nt	nt	nt	12µM
O=[N+]([O-])c1ccc(-c2nc(Nc3ccc(O)cc3)c3ccccc3n2)cc1	i	i	i	i	i	i
CCCCn1c(=O)n(CC2CCC(C(=O)NCCCOC)CC2)c(=O)c2sccc21 (stereo not given)	i	nt	nt	nt	nt	i
C(=C\c1ccnc2ccccc12)/c1ccc(N(Cc2ccccc2)Cc2ccccc2)cc1	i	nt	nt	nt	nt	i
CCOC(=O)[C@]12CCCC=C1N(CCC1=CCCCC1)C(=O)[C@H](CC(=O)NCC13CC4CC(CC(C4)C1)C3)C2	?	nt	nt	nt	nt	18µM
Cc1cccc(NC(=S)NCc2ccc3c(c2)cc(C)n3C)c1C	?	i	13µM	i	?	i
CCOC(=O)[C@H]1[C@H]2COc3ccc(Cl)cc3[C@@H]2N2C(=O)c3cc(F)c(F)cc3NC(=O)[C@@]12C	23.1µM	i	i	-193.5	i	?
Cc1cc(NC(=O)CCS(=O)(=O)c2cc3c4c(c2)CCN4C(=O)CC3)ccc1Br	i	nt	nt	nt	nt	i
CCCCn1c(NC(=O)CC)c(C#N)c2nc3ccccc3nc21	i	i	i	i	i	i
CCOc1cc(NC(=O)CCl)c(OCC)cc1NC(=O)CCl	20.6µM	i	6.51µM	i	3.26µM	?
O=C(Nc1ccccc1Cl)c1cc(C2CCCN(C(=O)c3cccc(O)c3)C2)on1 (stereo not given)	i	nt	nt	nt	nt	i
COc1ccc(OC)c(S(=O)(=O)N2CCCCC2C(=O)N2CCN(c3ccccn3)CC2)c1 (stereo not given)	i	i	i	i	?	9.2µM
COc1cccc(-c2csc3ncnc(Sc4nnnn4C)c23)c1	?	nt	?	nt	0.326µM	?
CC1(C)Cc2c(c(N3CCOCC3)nc3sc(C(N)=O)c(N)c23)CO1	i	i	i	i	i	i
SMILES	KB-3-1 cytotox	KCNH2 WT inh	MCF10A rerep	KCNH2 3.1 block	SW480 rereplic	KB-V1 cytotox
CCOc1ccc(NC(=O)CN(c2ccc(OC)c(OC)c2)S(=O)(=O)c2ccc(C)cc2)cc1	i	i	i	i	i	i
c1ccc(CNc2nc3ccccc3[nH]2)cc1	i	i	?	i	?	i
CCOc1ccc(CNC(=O)C2CCN(S(=O)(=O)N3CCC(C)CC3)CC2)cc1OC	i	i	nt	i	nt	i
O=C(Oc1cccc2cccnc12)c1ccc2c(c1)OCCO2	i	i	3.3µM	i	10µM	?
COC(=O)c1cc(=O)n(Cc2ccc(OC)c(OC)c2)c(=Nc2ccc(F)cc2)s1	21µM	i	?	i	i	?
COC(=O)[C@@]1(Sc2ccc(C)cc2)CC(=O)N[C@@H]1c1ccc(C(F)(F)F)cc1	i	nt	nt	nt	nt	?
O=C(Nc1ccc(NC(=O)c2cccs2)cc1)c1ccccc1	i	i	i	i	?	i
Cc1ccc(C)c(S(=O)(=O)N2CCN(C(=O)Cc3c(F)cccc3Cl)CC2)c1	i	i	i	-78	i	7.3µM
CNNC(=S)Nc1cccc(C(F)(F)F)c1	i	i	i	i	i	i
Cc1occc1C(=O)NNC(=O)COc1ccc(Br)cc1Br	i	i	i	i	i	15µM
Cc1ccc(CN2C(=O)N/C(=C/c3ccc(-c4ccc(C(=O)O)cc4)o3)C2=O)cc1	i	i	8.2µM	i	4.61µM	i
c1ccc(-c2cn3ccccc3n2)cc1	i	i	i	i	i	i
CC(=O)Nc1ccc(NC(=O)c2nc(S(=O)(=O)Cc3ccccc3)ncc2Cl)cc1	i	i	?	i	i	i
CC(C)(C)CC(C)(C)NC(=S)Nc1ccc(S(=O)(=O)N2CCOCC2)cc1	?	i	?	i	i	i
O=C(/C=C/c1ccco1)Nc1ccc2nn(-c3ccccc3)nc2c1	i	i	7.3µM	i	i	i
O=C(NC1CCCC1)C(c1ccc(F)cc1)N(Cc1ccc(Cl)cc1)C(=O)CCl (stereo not given)	?	i	i	i	i	16µM
COc1cc(/C=C2\SC(=S)N(CCC(=O)Nc3ccc(O)cc3)C2=O)cc(OC)c1OC	i	i	16µM	i	?	i
Cc1ccc(-c2nnn(CC(=O)N(c3ccc4c(c3)OCCO4)C(C(=O)NCC3CCCO3)c3ccc(F)cc3)n2)o1 (stereo not given)	i	i	?	i	16µM	i
CCCCn1c(N)c(N(Cc2ccccc2OC)C(=O)C(C)Oc2ccc(Cl)cc2)c(=O)[nH]c1=O (stereo not given)	?	i	i	nt	21µM	i
CCOCCc1nn2c(=O)cc(COC(=O)CNC(=O)c3cccc(C)c3)nc2s1	i	nt	nt	nt	nt	i
CCNc1oc(-c2ccccc2F)nc1S(=O)(=O)c1ccccc1	i	i	i	i	i	?
COc1ccc(CNC(=O)c2sc(=O)n(Cc3cc(C(C)=O)ccc3OC)c2C)cc1	i	nt	nt	nt	nt	?
c1ccc2c(c1)CCCN2c1nc(N2CCOCC2)nc(N2CCOCC2)n1	i	i	i	i	i	i
CCSc1ccc([C@@H]2[C@@H]3C(=O)N(CC)C(=O)[C@@H]3[C@]3(C(=O)OC)CCCCN23)cc1	i	i	i	i	i	i
COc1ccccc1C(=O)N1CCC(C(=O)c2ccc(F)cc2)CC1	i	i	i	i	i	9.2µM
